PubChem BioAssay AID1159580 (chemical genetic matrix, 2015)
“And” between values parts separate entries of the source, which are not always exact repeats. Identical values can stand only once. The whole screen tested about 5,500 compounds, of which about 2,000 (36%) were called active. About 18% were inconclusive and are not listed. Cut-off read from the data, not from the text of the source: active = normalized growth mostly below about 0.91 (no sharp cut-off); inconclusive = no clear call, values can overlap the other calls; inactive = mostly above about 0.92. This is one part of the list.

Test: chemical genetic growth profiling, strain panel (AID 1159580);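 note: tested at 20 µM; growth read once vehicle control cultures reached saturation at 30 °C; 1 = growth at the plate median or of vehicle wells; lower values mean less growth of the strain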
Conditions: S. cerevisiae deletion strains, growth OD

Measured: normalized growth

C=C1C(=O)O[C@@H]2C[C@@]3(C)CCC[C@H](C)C3=C[C@H]12
0.753 (active) and 1.01 (inactive): locus YJL095W, strain BCK1, stronger effect = lower value
active: locus YAL021C, strain ccr4, stronger effect = lower value 0.849 | locus YAL026C, strain drs2, stronger effect = lower value 0.718 | locus YAL030W, strain snc1, stronger effect = lower value 0.882 | locus YBL061C, strain skt5, stronger effect = lower value 0.901 | locus YBR009C, strain hhf1, stronger effect = lower value 0.733 | locus YBR023C, strain chs3, stronger effect = lower value 0.886 | locus YBR171W, strain sec66, stronger effect = lower value 0.837 | locus YBR231C, strain swc5, stronger effect = lower value 0.572 | locus YBR279W, strain paf1, stronger effect = lower value 0.88 | locus YCL011C, strain gbp2, stronger effect = lower value 0.822 | locus YCL016C, strain dcc1, stronger effect = lower value 0.849 | locus YCL061C, strain MRC1, stronger effect = lower value 0.881 | locus YCL069W, strain vba3, stronger effect = lower value 0.876 | locus YCR088W, strain abp1, stronger effect = lower value 0.896 | locus YDL040C, strain nat1, stronger effect = lower value 0.899 | locus YDL074C, strain BRE1, stronger effect = lower value 0.72 | locus YDL101C, strain DUN1, stronger effect = lower value 0.85 | locus YDL134C, strain PPH21, stronger effect = lower value 0.848 | locus YDL192W, strain arf1, stronger effect = lower value 0.758 | locus YDR001C, strain nth1, stronger effect = lower value 0.897 | locus YDR069C, strain doa4, stronger effect = lower value 0.779 | locus YDR137W, strain rgp1, stronger effect = lower value 0.267 | locus YDR159W, strain sac3, stronger effect = lower value 0.71 | locus YDR162C, strain NBP2, stronger effect = lower value 0.699 | locus YDR195W, strain ref2 1.16 [resistant] | locus YDR297W, strain sur2, stronger effect = lower value 0.855 | locus YDR318W, strain mcm21, stronger effect = lower value 0.814 | locus YDR334W, strain swr1, stronger effect = lower value 0.442 | locus YDR335W, strain msn5, stronger effect = lower value 0.875 | locus YDR388W, stronger effect = lower value 0.869 | locus YDR392W, strain spt3, stronger effect = lower value 0.127 | locus YDR502C, strain sam2, stronger effect = lower value 0.833 | locus YEL003W, strain gim4, stronger effect = lower value 0.715 | locus YEL037C, strain rad23, stronger effect = lower value 0.907 | locus YEL061C, strain CIN8 (second series), stronger effect = lower value 0.88 | locus YEL061C, strain CIN8, stronger effect = lower value 0.916 | locus YER015W, strain faa2, stronger effect = lower value 0.855 | locus YER016W, strain bim1, stronger effect = lower value 0.911 | locus YER110C, stronger effect = lower value 0.836 | locus YER155C, strain BEM2 (second series), stronger effect = lower value 0.585 | locus YER155C, strain BEM2, stronger effect = lower value 0.71 | locus YFR010W, strain ubp6, stronger effect = lower value 0.862 | locus YGL086W, strain mad1, stronger effect = lower value 0.89 | locus YGL167C, strain pmr1, stronger effect = lower value 0.848 | locus YGL173C, strain kem1, stronger effect = lower value 0.888 | locus YGL227W, strain vid30, stronger effect = lower value 0.912 | locus YGL240W, strain doc1, stronger effect = lower value 0.599 | locus YGL248W, strain PDE1, stronger effect = lower value 0.799 | locus YGL253W, strain hxk2, stronger effect = lower value 0.742 | locus YGR135W, strain pre9, stronger effect = lower value 0.801 | locus YHR013C, strain ard1, stronger effect = lower value 0.616 | locus YHR027C, strain rpn1, stronger effect = lower value 0.874 | locus YHR129C, strain ARP1, stronger effect = lower value 0.852 | locus YHR142W, strain chs7, stronger effect = lower value 0.787 | locus YHR200W, strain rpn10, stronger effect = lower value 0.876 | locus YIL066C, strain RNR3, stronger effect = lower value 0.756 | locus YIR030C, strain dcg1, stronger effect = lower value 0.903 | locus YJL092W, strain hpr5, stronger effect = lower value 0.904 | locus YJL095W, strain BCK1 (second series), stronger effect = lower value 0.894 | locus YJL115W, strain asf1, stronger effect = lower value 0.88 | locus YJL129C, strain trk1, stronger effect = lower value 0.76 | locus YJL164C, strain tpk1, stronger effect = lower value 0.809 | locus YJL166W, strain qcr8, stronger effect = lower value 0.654 | locus YJL187C, strain SWE1, stronger effect = lower value 0.903
inactive: locus YAL013W, strain DEP1, stronger effect = lower value 0.933 | locus YBR021W, strain FUR4, stronger effect = lower value 1.05 | locus YBR229C, strain ROT2, stronger effect = lower value 0.943 | locus YCL029C, strain bik1, stronger effect = lower value 0.949 | locus YDL005C, strain med2, stronger effect = lower value 0.937 | locus YDL035C, strain GPR1, stronger effect = lower value 0.895 | locus YDL185W, strain tfp1, stronger effect = lower value 0.94 | locus YDR101C, strain arx1, stronger effect = lower value 0.945 | locus YDR150W, strain NUM1, stronger effect = lower value 0.925 | locus YER111C, strain swi4, stronger effect = lower value 0.911 | locus YER167W, strain BCK2, stronger effect = lower value 0.906 | locus YGL078C, strain dbp3, stronger effect = lower value 0.981 | locus YGR252W, strain gcn5, stronger effect = lower value 0.864 | locus YHR030C, strain SLT2, stronger effect = lower value 0.927 and 1.01 | locus YHR079C, strain IRE1 (second series), stronger effect = lower value 0.936 | locus YHR079C, strain IRE1, stronger effect = lower value 0.986 | locus YHR094C, strain hxt1, stronger effect = lower value 0.942 | locus YIL073C, strain SPO22, stronger effect = lower value 0.717 | locus YIL125W, strain kgd1, stronger effect = lower value 0.953 | locus YJL134W, strain LCB3, stronger effect = lower value 0.934 | locus YJL154C, strain vps35, stronger effect = lower value 0.921 | locus YJL168C, strain set2, stronger effect = lower value 0.951 | locus YJL187C, strain SWE1 (second series), stronger effect = lower value 0.875
